# Legend:
# [1] = target: Tyrosine-protein kinase Fer (Homo sapiens) (UniProt P16591); conditions: at 10 µM
# [2] = target: Tyrosine-protein kinase Fes/Fps (Homo sapiens) (UniProt P07332); conditions: at 1 µM
# [3] = target: Tyrosine-protein kinase Fes/Fps (Homo sapiens) (UniProt P07332); conditions: at 10 µM
# [4] = target: Tyrosine-protein kinase Fgr (Homo sapiens) (UniProt P09769); conditions: at 1 µM
# [5] = target: Tyrosine-protein kinase Fgr (Homo sapiens) (UniProt P09769); conditions: at 10 µM
# [6] = target: Vascular endothelial growth factor receptor 1 (Homo sapiens) (UniProt P17948); conditions: at 1 µM
# Chain of Vascular endothelial growth factor receptor 1 (Homo sapiens) (P17948 whole entry): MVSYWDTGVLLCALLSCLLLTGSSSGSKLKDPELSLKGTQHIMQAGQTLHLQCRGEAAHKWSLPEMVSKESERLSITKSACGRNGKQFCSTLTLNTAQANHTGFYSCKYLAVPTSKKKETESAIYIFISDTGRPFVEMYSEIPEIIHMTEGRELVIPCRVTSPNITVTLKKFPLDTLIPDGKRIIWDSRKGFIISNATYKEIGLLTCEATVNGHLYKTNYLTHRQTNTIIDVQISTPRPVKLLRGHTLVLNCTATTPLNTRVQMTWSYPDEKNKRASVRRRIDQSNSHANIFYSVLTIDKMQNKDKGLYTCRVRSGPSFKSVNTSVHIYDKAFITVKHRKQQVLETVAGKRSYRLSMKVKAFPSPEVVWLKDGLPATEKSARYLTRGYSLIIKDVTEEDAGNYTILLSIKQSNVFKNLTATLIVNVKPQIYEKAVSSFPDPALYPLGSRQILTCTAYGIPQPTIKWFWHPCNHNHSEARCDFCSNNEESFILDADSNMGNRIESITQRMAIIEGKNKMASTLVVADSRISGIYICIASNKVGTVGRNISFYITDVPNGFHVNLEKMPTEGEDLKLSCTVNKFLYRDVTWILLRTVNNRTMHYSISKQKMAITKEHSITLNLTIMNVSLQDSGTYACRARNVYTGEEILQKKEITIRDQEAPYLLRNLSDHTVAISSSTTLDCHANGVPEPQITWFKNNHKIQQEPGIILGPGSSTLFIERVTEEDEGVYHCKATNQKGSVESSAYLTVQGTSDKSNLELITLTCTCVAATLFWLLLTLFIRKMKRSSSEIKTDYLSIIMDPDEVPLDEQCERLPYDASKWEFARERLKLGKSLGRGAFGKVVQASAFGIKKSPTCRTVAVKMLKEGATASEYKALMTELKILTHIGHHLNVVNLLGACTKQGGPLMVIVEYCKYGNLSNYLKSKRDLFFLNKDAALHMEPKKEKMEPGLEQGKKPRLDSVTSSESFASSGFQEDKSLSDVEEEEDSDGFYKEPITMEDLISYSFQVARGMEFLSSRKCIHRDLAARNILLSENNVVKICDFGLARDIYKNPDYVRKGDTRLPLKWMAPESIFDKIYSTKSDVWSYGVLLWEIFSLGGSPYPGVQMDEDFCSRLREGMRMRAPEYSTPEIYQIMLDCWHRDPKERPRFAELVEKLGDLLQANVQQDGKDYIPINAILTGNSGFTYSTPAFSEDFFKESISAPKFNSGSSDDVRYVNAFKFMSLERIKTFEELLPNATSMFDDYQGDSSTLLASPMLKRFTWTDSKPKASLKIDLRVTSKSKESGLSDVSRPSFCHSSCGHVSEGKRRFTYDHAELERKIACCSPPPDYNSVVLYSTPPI
# [7] = target: Vascular endothelial growth factor receptor 1 (Homo sapiens) (UniProt P17948); conditions: at 10 µM
# [8] = target: Receptor-type tyrosine-protein kinase FLT3 (Homo sapiens) (UniProt P36888); conditions: at 1 µM
# [9] = target: Receptor-type tyrosine-protein kinase FLT3 (Homo sapiens) (UniProt P36888); conditions: at 10 µM
# [10] = target: Vascular endothelial growth factor receptor 3 (Homo sapiens) (UniProt P35916); conditions: at 1 µM
# Chain of Vascular endothelial growth factor receptor 3 (Homo sapiens) (P35916 whole entry): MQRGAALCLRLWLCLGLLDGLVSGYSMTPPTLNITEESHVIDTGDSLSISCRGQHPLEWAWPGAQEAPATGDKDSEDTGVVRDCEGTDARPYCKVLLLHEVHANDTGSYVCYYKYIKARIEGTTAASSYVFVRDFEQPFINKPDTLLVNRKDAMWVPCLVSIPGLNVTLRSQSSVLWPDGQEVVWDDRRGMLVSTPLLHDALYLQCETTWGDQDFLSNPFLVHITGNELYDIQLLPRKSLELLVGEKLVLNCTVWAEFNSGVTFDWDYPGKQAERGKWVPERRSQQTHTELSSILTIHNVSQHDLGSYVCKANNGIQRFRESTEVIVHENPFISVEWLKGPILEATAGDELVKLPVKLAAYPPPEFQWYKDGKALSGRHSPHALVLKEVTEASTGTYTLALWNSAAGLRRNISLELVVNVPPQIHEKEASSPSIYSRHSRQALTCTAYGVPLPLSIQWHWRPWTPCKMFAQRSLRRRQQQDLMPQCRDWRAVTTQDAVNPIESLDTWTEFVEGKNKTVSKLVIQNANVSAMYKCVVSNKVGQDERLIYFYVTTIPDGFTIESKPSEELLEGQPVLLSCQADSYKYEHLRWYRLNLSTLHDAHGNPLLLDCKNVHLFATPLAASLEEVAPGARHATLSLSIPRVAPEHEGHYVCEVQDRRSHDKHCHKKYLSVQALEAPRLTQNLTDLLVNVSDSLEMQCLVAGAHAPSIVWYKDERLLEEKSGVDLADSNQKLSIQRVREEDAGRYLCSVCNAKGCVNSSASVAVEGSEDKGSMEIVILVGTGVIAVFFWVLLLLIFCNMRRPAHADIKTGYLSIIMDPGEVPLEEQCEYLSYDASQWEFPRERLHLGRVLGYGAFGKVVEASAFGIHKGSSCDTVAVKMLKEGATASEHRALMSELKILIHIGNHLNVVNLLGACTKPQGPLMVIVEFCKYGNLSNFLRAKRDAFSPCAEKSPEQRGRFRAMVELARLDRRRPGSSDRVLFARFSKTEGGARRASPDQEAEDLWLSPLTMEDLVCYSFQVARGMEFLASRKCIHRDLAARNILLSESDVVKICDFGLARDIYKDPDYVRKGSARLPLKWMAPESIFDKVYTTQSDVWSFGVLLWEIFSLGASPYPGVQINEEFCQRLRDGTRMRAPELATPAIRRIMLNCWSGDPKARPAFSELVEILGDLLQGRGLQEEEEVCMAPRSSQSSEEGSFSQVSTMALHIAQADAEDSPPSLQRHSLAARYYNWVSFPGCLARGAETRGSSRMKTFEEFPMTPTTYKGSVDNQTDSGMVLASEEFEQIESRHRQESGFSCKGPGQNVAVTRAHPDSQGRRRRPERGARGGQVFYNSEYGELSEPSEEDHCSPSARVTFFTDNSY
# [11] = target: Vascular endothelial growth factor receptor 3 (Homo sapiens) (UniProt P35916); conditions: at 10 µM
# [12] = target: Macrophage colony-stimulating factor 1 receptor (Homo sapiens) (UniProt P07333); conditions: at 1 µM
# [13] = target: Macrophage colony-stimulating factor 1 receptor (Homo sapiens) (UniProt P07333); conditions: at 10 µM
# [14] = target: Tyrosine-protein kinase Fyn (Homo sapiens) (UniProt P06241); conditions: at 1 µM
# [15] = target: Tyrosine-protein kinase Fyn (Homo sapiens) (UniProt P06241); conditions: at 10 µM
# [16] = target: T1, Mitogen-activated protein kinase kinase kinase kinase 2 (Homo sapiens) (UniProt Q12851); conditions: at 1 µM
# T1 sequence (whole entry): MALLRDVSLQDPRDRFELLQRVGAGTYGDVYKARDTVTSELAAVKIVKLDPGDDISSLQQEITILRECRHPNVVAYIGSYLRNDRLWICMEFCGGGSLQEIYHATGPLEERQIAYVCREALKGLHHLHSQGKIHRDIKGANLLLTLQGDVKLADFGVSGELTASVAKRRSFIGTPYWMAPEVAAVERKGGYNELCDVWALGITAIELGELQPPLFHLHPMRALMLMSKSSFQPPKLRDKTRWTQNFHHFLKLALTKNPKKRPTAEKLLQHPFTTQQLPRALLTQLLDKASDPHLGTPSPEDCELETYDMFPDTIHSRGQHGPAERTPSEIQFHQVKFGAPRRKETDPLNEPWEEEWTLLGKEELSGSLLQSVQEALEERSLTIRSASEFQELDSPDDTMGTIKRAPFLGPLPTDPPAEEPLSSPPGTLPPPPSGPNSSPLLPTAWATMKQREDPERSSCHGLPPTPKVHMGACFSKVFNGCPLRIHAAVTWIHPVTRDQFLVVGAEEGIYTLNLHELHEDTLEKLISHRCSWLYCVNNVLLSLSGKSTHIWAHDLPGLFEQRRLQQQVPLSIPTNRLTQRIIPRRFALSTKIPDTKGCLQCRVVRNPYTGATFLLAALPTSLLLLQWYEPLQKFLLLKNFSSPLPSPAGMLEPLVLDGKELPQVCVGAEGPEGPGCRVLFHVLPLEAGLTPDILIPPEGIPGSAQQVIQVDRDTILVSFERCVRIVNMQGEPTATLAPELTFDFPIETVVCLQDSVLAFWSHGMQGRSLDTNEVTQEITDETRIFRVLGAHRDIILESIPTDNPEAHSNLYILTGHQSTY
# [17] = target: T1, Mitogen-activated protein kinase kinase kinase kinase 2 (Homo sapiens); conditions: at 10 µM
# [18] = target: G protein-coupled receptor kinase 5 (Homo sapiens) (UniProt P34947); conditions: at 10 µM
# [19] = target: G protein-coupled receptor kinase 6 (Homo sapiens) (UniProt P43250); conditions: at 10 µM
# Chain of G protein-coupled receptor kinase 6 (Homo sapiens) (P43250 whole entry, looked up): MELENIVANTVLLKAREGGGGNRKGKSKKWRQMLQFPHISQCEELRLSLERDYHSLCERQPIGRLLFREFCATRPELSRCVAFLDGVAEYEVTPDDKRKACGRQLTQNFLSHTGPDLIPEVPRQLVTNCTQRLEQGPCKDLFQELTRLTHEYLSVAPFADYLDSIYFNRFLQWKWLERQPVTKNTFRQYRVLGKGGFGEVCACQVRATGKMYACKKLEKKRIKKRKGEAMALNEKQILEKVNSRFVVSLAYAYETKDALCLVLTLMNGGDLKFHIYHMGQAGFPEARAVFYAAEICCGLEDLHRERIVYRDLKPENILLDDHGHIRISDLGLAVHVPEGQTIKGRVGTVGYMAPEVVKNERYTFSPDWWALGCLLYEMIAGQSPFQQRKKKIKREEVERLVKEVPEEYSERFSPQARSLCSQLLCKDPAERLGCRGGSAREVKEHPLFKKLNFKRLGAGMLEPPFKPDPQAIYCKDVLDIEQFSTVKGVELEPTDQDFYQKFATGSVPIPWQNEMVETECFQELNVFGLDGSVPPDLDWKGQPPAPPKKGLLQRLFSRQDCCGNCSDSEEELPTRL
# [20] = target: T2, Rhodopsin kinase GRK7 (Homo sapiens) (UniProt Q8WTQ7); conditions: at 1 µM
# T2 sequence (whole entry): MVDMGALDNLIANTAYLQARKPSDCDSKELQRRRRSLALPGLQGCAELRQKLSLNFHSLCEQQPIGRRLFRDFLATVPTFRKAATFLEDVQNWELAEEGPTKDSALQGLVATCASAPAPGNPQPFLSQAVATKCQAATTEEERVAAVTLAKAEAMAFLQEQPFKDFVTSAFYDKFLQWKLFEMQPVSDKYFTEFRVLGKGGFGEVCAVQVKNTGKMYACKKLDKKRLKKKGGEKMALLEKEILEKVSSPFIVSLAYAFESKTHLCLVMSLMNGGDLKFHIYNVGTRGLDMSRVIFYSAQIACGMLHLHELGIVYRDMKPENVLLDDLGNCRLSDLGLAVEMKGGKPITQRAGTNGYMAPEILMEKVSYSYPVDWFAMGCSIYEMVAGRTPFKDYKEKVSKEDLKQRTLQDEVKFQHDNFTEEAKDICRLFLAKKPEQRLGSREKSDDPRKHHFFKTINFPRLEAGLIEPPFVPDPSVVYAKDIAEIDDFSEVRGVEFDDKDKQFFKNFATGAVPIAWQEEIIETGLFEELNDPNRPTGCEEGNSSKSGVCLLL
# Chain of Tyrosine-protein kinase Fer (Homo sapiens) (P16591 whole entry, looked up): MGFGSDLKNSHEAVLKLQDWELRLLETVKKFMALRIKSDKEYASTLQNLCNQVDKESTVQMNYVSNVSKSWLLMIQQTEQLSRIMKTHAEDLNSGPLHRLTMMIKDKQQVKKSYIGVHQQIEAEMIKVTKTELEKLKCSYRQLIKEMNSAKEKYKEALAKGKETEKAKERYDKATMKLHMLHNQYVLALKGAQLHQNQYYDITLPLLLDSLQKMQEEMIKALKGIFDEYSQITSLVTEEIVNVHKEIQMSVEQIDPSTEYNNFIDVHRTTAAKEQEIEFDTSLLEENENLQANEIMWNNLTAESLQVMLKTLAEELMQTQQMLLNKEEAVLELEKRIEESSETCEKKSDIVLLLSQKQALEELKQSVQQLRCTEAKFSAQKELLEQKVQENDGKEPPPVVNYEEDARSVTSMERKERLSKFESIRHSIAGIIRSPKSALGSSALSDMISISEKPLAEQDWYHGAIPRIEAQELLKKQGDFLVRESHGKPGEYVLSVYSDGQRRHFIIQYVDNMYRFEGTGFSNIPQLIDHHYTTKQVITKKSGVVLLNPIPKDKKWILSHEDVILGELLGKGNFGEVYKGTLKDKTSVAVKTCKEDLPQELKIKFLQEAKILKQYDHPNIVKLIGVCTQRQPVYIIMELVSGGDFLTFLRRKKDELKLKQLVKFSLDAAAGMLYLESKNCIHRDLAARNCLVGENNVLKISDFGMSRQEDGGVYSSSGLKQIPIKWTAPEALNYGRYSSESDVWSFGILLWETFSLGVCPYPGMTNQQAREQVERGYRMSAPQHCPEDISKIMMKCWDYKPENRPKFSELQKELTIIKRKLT
# Chain of Tyrosine-protein kinase Fgr (Homo sapiens) (P09769 2-529 limits assumed): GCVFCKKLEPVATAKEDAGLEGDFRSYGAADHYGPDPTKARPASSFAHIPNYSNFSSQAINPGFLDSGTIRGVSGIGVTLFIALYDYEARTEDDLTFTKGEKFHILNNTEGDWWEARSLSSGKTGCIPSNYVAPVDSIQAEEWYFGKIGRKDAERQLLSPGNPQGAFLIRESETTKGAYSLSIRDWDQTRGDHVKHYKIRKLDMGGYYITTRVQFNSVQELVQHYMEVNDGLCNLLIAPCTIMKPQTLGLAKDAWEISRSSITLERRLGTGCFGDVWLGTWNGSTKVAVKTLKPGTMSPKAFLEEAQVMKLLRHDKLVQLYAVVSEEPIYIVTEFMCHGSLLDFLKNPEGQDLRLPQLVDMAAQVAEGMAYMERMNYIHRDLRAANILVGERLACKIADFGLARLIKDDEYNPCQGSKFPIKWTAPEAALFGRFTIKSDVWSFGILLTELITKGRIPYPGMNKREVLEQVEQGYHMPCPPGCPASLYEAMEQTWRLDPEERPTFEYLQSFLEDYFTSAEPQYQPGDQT
Compound,residual activity [1],residual activity [2],residual activity [3],residual activity [4],residual activity [5],residual activity [6],residual activity [7],residual activity [8],residual activity [9],residual activity [10],residual activity [11],residual activity [12],residual activity [13],residual activity [14],residual activity [15],residual activity [16],residual activity [17],residual activity [18],residual activity [19],residual activity [20]
COc1ccc(CNc2nc(N(CCO)CCO)nc3c2ncn3C(C)C)cc1,86%,62%,23%,77%,85%,88%,55%,85%,74%,62%,30%,91%,69%,70%,90%,78%,78%,93%,86%,76%
CCOc1cc2ncnc(Nc3cccc(Br)c3)c2cc1OCC,85%,112%,80%,54%,10%,54%,6%,101%,40%,36%,4%,73%,27%,26%,4%,78%,39%,84%,90%,94%
CC#CC(=O)Nc1cc2c(Nc3ccc(F)c(Cl)c3)ncnc2cn1,94%,118%,81%,105%,95%,94%,101%,96%,85%,98%,93%,88%,83%,96%,88%,91%,84%,93%,83%,98%
CN(C)c1ccc(/C=C2\C(=O)Nc3ccccc32)cc1,82%,113%,79%,90%,44%,14%,2%,4%,1%,3%,1%,8%,2%,83%,56%,83%,25%,86%,90%,96%
O=C(Nc1cccc(Nc2cc(Nc3cccc(C(F)(F)F)c3)ncn2)c1)C1CC1,92%,113%,86%,90%,81%,99%,61%,108%,128%,97%,61%,71%,37%,92%,36%,100%,70%,100%,97%,102%
COc1cc2ncnc(Nc3ccc(O)c(Br)c3)c2cc1OC,84%,95%,65%,39%,6%,29%,4%,49%,2%,14%,2%,63%,22%,49%,9%,52%,18%,89%,78%,75%
Cn1cc(/C=C2\C(=O)Nc3ccc(S(N)(=O)=O)cc32)c2ccccc21,9%,40%,15%,9%,10%,22%,9%,1%,-1%,11%,3%,52%,12%,10%,3%,7%,1%,37%,89%,14%
CO[C@H]1C[C@@H]2CC[C@@H](C)[C@@](O)(O2)C(=O)C(=O)N2CCCC[C@H]2C(=O)O[C@H]([C@H](C)C[C@@H]2CC[C@@H](O)[C@H](OC)C2)CC(=O)[C@H](C)/C=C(\C)[C@@H](O)[C@@H](OC)C(=O)[C@H](C)C[C@H](C)/C=C/C=C/C=C/1C,95%,106%,84%,98%,99%,88%,96%,100%,96%,99%,106%,85%,65%,88%,95%,85%,79%,99%,83%,94%
Cc1cc(Nc2nc(-c3ccccc3)nc3ccccc23)n[nH]1,6%,58%,21%,18%,2%,0%,1%,2%,1%,0%,1%,4%,0%,2%,-2%,38%,6%,,65%,55%
COc1cc2ncc(-c3ccccc3)nc2cc1OC,99%,126%,87%,,,95%,67%,57%,16%,71%,17%,30%,7%,,84%,96%,90%,,91%,
Cn1cnc2cc3c(Nc4cccc(Br)c4)ncnc3cc21,93%,132%,83%,63%,35%,43%,18%,113%,58%,40%,8%,94%,37%,67%,34%,86%,70%,93%,96%,100%
CCN(CC)C(=O)c1ccc(Nc2nc(OCC3CCCCC3)c3nc[nH]c3n2)cc1,6%,61%,9%,55%,7%,33%,2%,5%,1%,0%,0%,1%,2%,35%,5%,33%,3%,,,97%
CC(C)n1cnc2/c(=N/c3cccc(Cl)c3)nc(NCCO)[nH]c21,47%,58%,12%,48%,12%,68%,30%,20%,1%,42%,5%,83%,39%,21%,3%,35%,19%,61%,53%,76%
N#Cc1cnc2cnc(NCc3cccnc3)cc2c1Nc1ccc(F)c(Cl)c1,95%,19%,12%,11%,4%,14%,7%,2%,0%,8%,2%,58%,60%,87%,74%,,3%,91%,,120%
O=[N+]([O-])c1ccc(-c2nc(-c3ccc(F)cc3)c(-c3ccncc3)[nH]2)cc1,,100%,116%,103%,96%,77%,46%,104%,90%,78%,71%,81%,54%,82%,70%,99%,91%,105%,94%,108%
Oc1ccc(-c2nc(-c3ccc(F)cc3)c(-c3ccncc3)[nH]2)cc1,93%,107%,99%,93%,40%,83%,26%,87%,85%,90%,29%,79%,58%,83%,27%,106%,87%,100%,97%,121%
COc1ccc(C(=O)Nc2sc3c(c2C(N)=O)CCCC3)cc1OC,91%,123%,,110%,93%,72%,81%,32%,35%,10%,12%,39%,43%,79%,95%,81%,81%,93%,84%,92%
CC(=O)c1ccc(N2CCOCC2)cc1O,,133%,94%,110%,102%,106%,97%,102%,86%,93%,88%,,,80%,96%,91%,89%,86%,91%,95%
O=C1Nc2ccc(Br)cc2/C1=C\c1cc2c([nH]1)CCCC2,,107%,78%,,72%,17%,20%,3%,1%,1%,1%,11%,3%,,,24%,42%,100%,,
Cc1ccc(S(=O)(=O)/C=C/C#N)cc1,99%,97%,108%,108%,105%,96%,100%,,89%,98%,89%,84%,89%,88%,100%,90%,89%,101%,94%,95%
c1ccc(-c2n[nH]cc2-c2ccnc3ccccc23)nc1,,107%,80%,90%,51%,36%,7%,48%,23%,37%,10%,71%,76%,94%,22%,43%,27%,103%,87%,93%
COc1cc2ncnc(Nc3ccc(NC(=O)c4ccccc4)cc3)c2cc1OC,94%,,90%,71%,25%,101%,72%,97%,92%,76%,14%,84%,79%,100%,48%,,70%,89%,94%,110%
CC[n+]1c(/C=C/N(C)c2ccccc2)n(-c2ccccc2)c2ccc(-c3nc4ccccc4s3)cc21,59%,121%,105%,98%,88%,105%,83%,77%,26%,89%,52%,93%,71%,101%,60%,103%,73%,91%,93%,112%
N#CC(C#N)=C(N)/C(C#N)=C/c1ccc(O)cc1,,,91%,,96%,96%,90%,100%,86%,94%,95%,79%,86%,,91%,84%,61%,,95%,98%
COc1cc2ncnc(Nc3ccc(Oc4ccccc4)cc3)c2cc1OC,76%,102%,90%,7%,2%,18%,4%,39%,11%,7%,0%,49%,53%,2%,0%,,,104%,88%,103%
CO[C@H]1[C@@H](OC)C[C@H](C)[C@@H](OC)C2=CC(=O)C=C(NC(=O)/C(C)=C/C=C/[C@H](OC)[C@@H](OC(N)=O)/C(C)=C/[C@@H]1C)C2=O,99%,111%,,99%,100%,86%,95%,85%,76%,92%,89%,131%,112%,88%,96%,92%,81%,102%,89%,100%
Nc1n[nH]c2nnc(-c3c(-c4ccccc4)nn4ccccc34)cc12,66%,85%,86%,86%,50%,71%,23%,72%,22%,76%,23%,67%,28%,71%,52%,67%,24%,99%,89%,83%
Cc1nc(-c2ccccc2)c(-c2ccncc2)o1,105%,108%,120%,95%,92%,89%,60%,69%,28%,-1%,0%,90%,86%,90%,69%,91%,77%,107%,97%,105%

# Source: ChEMBL document CHEMBL2218924, “A broad activity screen in support of a chemogenomic map for kinase signalling research and drug discovery” (Biochem J, 2013)
